The supplement of paper PMC10849652
Targets with a hit are over-represented here; the source holds about 7,900 in all. About 0.6% of all pairs of compound and target were hits.

The targets below were run with c1cn2cc(-c3ccc4cn[nH]c4c3)nc(Nc3ccc(N4CCOCC4)cc3)c2n1 [entospletinib] (assay: log2 fold change, soluble protein after heating vs DMSO (PISA); higher = thermal stabilisation; K562 cells, 10 uM, 30 min; active = over 0.2 and 3.5 SD of the protein, either way, in both replicates (recomputed)).
Outline: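 K562 cells (2×10^6 cells/mL) were treated with 10 μM compound for 30 min, and aliquots were heated for 3 min over 48°C-58°C. Pooled aliquots were extracted in PBS with 0.5% NP-40 at 4°C, and the supernatant after 21,000xg for 90 min was measured by TMTpro 16plex LC-MS/MS with channel sums equalised. Reported thermal stability, relative to control samples and from duplicates, is a log2 fold change.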

UniProt P28065, sequence (P28065 whole entry, looked up): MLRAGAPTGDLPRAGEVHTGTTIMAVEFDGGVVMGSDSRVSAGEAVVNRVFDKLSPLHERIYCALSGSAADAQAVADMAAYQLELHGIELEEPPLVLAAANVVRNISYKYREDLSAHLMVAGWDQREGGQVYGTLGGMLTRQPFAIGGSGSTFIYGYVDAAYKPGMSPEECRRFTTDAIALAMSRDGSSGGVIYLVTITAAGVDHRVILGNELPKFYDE
UniProt P53609, sequence (P53609 whole entry, looked up): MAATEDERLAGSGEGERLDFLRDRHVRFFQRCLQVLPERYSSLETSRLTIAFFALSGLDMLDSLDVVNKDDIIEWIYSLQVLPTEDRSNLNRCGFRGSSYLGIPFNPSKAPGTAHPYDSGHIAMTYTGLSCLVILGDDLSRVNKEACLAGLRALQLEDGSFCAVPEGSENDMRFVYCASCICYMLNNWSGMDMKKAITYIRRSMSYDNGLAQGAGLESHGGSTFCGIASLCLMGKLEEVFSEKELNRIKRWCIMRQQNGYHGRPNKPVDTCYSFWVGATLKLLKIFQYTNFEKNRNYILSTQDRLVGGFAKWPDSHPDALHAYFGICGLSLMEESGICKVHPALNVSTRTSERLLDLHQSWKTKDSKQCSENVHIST
UniProt Q02156, sequence (Q02156 whole entry, looked up): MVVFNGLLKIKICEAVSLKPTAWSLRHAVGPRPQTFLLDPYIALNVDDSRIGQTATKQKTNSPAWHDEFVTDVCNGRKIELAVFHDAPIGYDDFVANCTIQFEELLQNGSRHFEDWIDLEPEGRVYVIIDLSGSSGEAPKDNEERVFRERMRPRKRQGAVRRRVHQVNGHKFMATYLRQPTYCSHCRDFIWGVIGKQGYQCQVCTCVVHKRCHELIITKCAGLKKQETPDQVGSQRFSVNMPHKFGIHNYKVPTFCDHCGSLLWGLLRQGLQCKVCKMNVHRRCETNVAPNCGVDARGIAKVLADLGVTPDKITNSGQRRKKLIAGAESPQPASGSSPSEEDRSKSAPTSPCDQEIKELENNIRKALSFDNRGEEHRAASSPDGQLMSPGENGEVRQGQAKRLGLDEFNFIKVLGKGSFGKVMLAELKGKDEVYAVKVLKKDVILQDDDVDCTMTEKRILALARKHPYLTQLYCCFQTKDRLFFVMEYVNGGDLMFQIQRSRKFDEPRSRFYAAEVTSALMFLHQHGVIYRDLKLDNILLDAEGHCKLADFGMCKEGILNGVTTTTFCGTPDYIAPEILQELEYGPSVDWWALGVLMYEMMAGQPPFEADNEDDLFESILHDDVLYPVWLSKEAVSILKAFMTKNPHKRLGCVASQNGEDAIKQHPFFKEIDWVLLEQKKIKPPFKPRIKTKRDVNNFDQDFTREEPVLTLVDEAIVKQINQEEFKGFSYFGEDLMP
UniProt Q01970, sequence (Q01970 whole entry, looked up): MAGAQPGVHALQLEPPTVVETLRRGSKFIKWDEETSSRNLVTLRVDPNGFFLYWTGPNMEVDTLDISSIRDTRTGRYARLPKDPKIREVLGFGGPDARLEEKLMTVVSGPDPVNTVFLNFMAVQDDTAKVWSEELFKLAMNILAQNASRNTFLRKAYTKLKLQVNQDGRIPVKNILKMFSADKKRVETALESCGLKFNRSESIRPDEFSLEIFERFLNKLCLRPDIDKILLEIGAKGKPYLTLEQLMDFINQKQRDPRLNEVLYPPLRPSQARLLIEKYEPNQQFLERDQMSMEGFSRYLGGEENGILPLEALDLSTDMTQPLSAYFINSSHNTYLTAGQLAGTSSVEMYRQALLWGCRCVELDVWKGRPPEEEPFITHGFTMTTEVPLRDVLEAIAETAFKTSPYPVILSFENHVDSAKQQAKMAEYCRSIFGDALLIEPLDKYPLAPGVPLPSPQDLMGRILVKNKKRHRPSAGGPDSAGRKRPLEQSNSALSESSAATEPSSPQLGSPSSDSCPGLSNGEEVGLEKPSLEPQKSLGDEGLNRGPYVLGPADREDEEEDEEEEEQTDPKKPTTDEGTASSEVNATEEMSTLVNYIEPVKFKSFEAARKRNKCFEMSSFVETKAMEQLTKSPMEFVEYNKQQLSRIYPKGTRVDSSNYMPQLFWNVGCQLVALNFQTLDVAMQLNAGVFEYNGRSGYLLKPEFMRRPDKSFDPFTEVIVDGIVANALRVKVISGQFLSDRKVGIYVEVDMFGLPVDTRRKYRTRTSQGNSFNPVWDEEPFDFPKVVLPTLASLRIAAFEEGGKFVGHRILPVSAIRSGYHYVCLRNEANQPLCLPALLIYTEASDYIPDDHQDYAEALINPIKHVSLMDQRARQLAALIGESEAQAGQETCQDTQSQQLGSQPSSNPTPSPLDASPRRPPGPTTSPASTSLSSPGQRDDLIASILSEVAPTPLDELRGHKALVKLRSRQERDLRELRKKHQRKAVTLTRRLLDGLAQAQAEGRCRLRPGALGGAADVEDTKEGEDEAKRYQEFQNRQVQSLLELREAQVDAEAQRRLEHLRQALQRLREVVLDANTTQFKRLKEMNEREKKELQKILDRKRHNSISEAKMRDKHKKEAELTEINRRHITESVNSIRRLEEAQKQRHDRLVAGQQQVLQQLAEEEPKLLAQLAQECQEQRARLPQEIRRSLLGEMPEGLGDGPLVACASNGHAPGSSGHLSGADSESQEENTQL
UniProt Q6L8Q7, sequence (Q6L8Q7 whole entry, looked up): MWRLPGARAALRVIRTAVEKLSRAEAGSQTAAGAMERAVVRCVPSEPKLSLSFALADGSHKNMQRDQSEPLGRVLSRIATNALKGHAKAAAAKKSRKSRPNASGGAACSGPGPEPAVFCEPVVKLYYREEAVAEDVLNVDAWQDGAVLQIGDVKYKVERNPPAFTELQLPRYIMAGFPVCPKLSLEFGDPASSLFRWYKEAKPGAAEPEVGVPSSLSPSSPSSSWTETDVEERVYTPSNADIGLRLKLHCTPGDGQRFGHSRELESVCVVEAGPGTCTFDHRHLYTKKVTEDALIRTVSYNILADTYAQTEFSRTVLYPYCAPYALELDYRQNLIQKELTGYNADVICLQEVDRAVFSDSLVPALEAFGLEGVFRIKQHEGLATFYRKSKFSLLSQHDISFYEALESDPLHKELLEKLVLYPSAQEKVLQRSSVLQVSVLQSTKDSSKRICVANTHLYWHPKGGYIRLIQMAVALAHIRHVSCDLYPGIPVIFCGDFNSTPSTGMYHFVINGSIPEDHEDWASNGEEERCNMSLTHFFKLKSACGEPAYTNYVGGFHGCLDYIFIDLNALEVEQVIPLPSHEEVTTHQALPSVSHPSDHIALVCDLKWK
UniProt Q15008, sequence (Q15008 whole entry, looked up): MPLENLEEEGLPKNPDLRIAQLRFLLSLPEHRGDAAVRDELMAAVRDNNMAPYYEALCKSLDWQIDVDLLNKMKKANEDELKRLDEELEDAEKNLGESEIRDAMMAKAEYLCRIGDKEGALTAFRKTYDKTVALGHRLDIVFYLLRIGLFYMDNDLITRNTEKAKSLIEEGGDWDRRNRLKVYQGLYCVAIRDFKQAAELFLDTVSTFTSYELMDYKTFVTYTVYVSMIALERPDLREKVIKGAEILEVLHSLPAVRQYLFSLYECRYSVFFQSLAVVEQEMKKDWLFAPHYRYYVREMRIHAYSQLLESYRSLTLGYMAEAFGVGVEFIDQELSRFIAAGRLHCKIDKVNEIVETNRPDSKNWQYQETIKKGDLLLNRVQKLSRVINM
UniProt Q05209, sequence (Q05209 whole entry, looked up): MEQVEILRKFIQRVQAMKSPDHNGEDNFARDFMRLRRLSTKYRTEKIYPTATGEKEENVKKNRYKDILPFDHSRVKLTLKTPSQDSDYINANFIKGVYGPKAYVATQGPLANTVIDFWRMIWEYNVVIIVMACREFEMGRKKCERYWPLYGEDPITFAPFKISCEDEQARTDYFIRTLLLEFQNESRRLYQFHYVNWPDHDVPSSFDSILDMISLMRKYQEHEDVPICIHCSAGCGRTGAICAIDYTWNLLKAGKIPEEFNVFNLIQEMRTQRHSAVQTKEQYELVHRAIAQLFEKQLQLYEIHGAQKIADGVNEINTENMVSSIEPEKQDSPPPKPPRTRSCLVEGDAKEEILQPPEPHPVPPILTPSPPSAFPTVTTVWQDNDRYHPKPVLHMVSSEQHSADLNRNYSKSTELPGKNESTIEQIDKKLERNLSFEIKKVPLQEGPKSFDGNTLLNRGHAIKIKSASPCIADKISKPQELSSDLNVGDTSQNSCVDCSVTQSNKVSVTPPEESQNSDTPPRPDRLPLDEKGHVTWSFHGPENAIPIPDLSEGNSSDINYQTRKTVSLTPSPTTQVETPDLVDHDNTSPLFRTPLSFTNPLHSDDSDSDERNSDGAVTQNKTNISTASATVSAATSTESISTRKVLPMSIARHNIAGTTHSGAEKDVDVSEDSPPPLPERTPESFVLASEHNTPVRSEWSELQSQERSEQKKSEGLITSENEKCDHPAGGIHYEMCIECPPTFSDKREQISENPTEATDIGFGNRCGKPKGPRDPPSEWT
UniProt O15162, sequence (O15162 whole entry, looked up): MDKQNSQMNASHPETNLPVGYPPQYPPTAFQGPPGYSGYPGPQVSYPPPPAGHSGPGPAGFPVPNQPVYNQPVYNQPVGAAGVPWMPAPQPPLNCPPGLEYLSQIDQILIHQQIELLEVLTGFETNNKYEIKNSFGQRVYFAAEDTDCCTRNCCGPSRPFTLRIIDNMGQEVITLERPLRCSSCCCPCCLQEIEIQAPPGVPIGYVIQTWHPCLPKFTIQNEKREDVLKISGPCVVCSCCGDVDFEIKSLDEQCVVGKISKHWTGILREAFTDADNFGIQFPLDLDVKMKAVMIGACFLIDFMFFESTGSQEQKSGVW
UniProt Q96KB5, sequence (Q96KB5 whole entry, looked up): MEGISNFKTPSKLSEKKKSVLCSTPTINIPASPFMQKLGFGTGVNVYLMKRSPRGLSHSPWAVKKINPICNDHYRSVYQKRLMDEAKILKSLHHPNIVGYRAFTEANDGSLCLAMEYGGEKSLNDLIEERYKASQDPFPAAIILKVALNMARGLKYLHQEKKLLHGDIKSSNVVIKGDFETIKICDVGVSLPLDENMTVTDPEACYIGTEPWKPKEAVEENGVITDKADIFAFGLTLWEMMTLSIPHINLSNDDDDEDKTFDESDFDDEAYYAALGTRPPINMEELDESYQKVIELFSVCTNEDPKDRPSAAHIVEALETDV

log2 fold change, inactive:
PGM3 isoform 4 (UniProt O95394) -0.047
PLCB3 (UniProt Q01970) 0.028
PSD3 (UniProt Q9NYI0) -0.013
PSMD13 (UniProt Q9UNM6) 0.049
PRKCE (UniProt Q02156) 0.016
PSMB9 (UniProt P28065) -0.251
PDLIM7 (UniProt Q9NR12) 0.012
PSMC1 (UniProt P62191) 0.006
PBK (UniProt Q96KB5) 0.109
POLR2K (UniProt P53803) 0.24
PLK1 (UniProt P53350) -0.022
PLBD2 (UniProt Q8NHP8) -0.038
PIR (UniProt O00625) 0.028
PSMD12 (UniProt O00232) 0.032
PPID (UniProt Q08752) 0.019
PLSCR1 (UniProt O15162) -0.045
PIGT (UniProt Q969N2) -0.018
POLR2E (UniProt P19388) 0.032
PKN1 isoform 2 (UniProt Q16512) 0.014
PC (UniProt P11498) 0.002
PCID2 (UniProt Q5JVF3) 0.014
PGGT1B (UniProt P53609) -0.037
POLR2M (UniProt P0CAP2) -0.059
PSMC2 (UniProt P35998) 0.02
PKN2 (UniProt Q16513) 0.007
PDE12 (UniProt Q6L8Q7) -0.033
POLR2C (UniProt P19387) 0.138
PTPN12 (UniProt Q05209) -0.041
PSMD6 (UniProt Q15008) 0.058
PTEN isoform 2 (UniProt P60484) 0.025
RAB11FIP1 (UniProt Q6WKZ4) -0.018
PSPC1 (UniProt Q8WXF1) 0.034
PTGES3 (UniProt Q15185) -0.005
PIK3CB (UniProt P42338) 0.033
PML (UniProt P29590) 0.073
PSMD11 (UniProt O00231) 0.017
POLR2G (UniProt P62487) 0.183
PCBP2 isoform 3 (UniProt Q15366) 0.009
POP1 (UniProt Q99575) 0.027
